# Laboratory results taken from PMC7862700, “An all-to-all approach to the identification of sequence-specific readers for epigenetic DNA modifications on cytosine”.
# Tests used:
# Test in all cases: DAPPL (digital affinity profiling via proximity ligation, sequencing); 10 mM Tris-HCl pH 7.5, 50 mM NaCl, 1 mM DTT, 4% glycerol, room temperature, 30 min; GST-TFs on glutathione beads, 16-mer random dsDNA library, 0.1% formaldehyde crosslink after washing; high values mean tight binding
# FLI1 = target: T1, FLI1 (Homo sapiens, UniProt Q01543 1-452); conditions: protein: recombinant; tags: N-terminal GST; dsDNA, one strand shown
# T1 sequence: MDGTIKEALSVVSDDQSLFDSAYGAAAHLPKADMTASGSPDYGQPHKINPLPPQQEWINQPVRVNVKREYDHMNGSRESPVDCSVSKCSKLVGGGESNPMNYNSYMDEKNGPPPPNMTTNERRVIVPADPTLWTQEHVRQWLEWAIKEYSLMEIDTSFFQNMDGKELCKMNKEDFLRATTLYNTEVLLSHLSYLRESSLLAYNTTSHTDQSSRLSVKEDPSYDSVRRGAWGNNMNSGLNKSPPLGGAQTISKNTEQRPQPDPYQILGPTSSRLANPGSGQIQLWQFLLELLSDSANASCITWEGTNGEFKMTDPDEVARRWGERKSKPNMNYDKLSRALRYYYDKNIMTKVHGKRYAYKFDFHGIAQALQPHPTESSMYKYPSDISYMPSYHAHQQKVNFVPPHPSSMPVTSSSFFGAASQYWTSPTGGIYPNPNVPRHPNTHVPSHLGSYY
# Summary of the method: (§1)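 Human transcription factors fused to GST were expressed in yeast, captured on glutathione beads, given DNA barcodes and pooled with a GST-only negative control. Pools were incubated with 200 nmole of a 16-mer random double-stranded DNA library in Tris/NaCl/DTT/glycerol buffer at room temperature for 30 min. They were then washed, crosslinked with 0.1% formaldehyde, proximity-ligated (BsaI/T4 ligase, 1 h, 37 °C), PCR-amplified and sequenced on an Illumina NextSeq500. Binding signal is each 6-mer's read frequency for a factor divided by its frequency for the GST control.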
# ELK1 = target: T2, ELK1 (Homo sapiens, UniProt P19419 1-428); conditions: protein: recombinant; tags: N-terminal GST; dsDNA, one strand shown
# T2 sequence: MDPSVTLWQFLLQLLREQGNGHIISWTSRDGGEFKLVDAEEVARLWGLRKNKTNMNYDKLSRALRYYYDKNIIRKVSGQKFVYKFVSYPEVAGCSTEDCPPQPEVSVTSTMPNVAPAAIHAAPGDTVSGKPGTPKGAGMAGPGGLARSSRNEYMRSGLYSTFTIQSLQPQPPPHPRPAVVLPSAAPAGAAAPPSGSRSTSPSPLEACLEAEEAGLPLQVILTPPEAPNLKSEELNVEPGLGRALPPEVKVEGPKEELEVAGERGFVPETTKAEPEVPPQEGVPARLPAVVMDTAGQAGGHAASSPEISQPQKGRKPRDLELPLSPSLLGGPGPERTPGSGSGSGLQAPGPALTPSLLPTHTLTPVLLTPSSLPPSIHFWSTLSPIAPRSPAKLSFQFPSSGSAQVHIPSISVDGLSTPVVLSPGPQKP
# Summary of the method: as §1
# GABPA = target: T3, GABPA (Homo sapiens, UniProt Q06546 1-454); conditions: protein: recombinant; tags: N-terminal GST; dsDNA, one strand shown
# T3 sequence: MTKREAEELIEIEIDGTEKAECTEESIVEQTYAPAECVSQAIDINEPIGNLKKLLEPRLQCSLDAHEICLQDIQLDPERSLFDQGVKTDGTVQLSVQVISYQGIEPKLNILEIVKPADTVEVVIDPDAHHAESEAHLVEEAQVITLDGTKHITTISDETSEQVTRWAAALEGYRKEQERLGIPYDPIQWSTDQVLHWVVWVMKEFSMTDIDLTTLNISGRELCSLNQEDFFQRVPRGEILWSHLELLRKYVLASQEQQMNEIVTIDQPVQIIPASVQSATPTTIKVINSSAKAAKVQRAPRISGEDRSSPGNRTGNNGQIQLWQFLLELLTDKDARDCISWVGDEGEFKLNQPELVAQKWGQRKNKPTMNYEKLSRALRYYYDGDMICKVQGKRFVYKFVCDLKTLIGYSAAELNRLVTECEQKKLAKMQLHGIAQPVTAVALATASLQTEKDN
# Summary of the method: as §1
# ERG = target: T4, ERG (Homo sapiens, UniProt P11308 1-479); conditions: protein: recombinant; tags: N-terminal GST; dsDNA, one strand shown
# T4 sequence: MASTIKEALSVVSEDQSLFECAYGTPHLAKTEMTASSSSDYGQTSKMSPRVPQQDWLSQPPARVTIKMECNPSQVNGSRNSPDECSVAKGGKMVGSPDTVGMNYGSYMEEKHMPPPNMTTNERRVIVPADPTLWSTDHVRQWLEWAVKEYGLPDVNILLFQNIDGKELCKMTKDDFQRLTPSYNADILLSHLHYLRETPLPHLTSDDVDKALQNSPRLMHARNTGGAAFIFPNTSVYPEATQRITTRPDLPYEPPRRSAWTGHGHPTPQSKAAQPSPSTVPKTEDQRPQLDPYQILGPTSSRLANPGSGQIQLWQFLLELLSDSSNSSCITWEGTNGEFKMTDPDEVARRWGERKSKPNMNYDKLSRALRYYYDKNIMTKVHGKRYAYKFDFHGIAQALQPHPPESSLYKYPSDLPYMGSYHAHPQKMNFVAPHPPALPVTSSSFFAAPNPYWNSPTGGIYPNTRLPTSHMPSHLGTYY
# Summary of the method: as §1
# ELF1 = ELF1 (Homo sapiens, UniProt P32519 1-619); conditions: protein: recombinant; tags: N-terminal GST; dsDNA, one strand shown
# Summary of the method: as §1
# EHF = target: T5, EHF (Homo sapiens, UniProt Q9NZC4 1-300); conditions: protein: recombinant; tags: N-terminal GST; dsDNA, one strand shown
# T5 sequence: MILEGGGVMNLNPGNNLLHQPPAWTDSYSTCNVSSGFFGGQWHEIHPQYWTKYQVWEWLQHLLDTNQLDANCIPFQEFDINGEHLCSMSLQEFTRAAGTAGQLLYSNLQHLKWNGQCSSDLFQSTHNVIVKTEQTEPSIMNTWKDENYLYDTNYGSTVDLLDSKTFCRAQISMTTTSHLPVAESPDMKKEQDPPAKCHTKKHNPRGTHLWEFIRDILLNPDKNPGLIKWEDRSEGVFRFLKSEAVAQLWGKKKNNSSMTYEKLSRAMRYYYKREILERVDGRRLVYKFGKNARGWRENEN
# Summary of the method: as §1
# SPI1 = SPI1 (Homo sapiens, UniProt P17947 1-270); conditions: protein: recombinant; tags: N-terminal GST; dsDNA, one strand shown
# Summary of the method: as §1
# SPIB = SPIB (Homo sapiens, UniProt Q01892 1-262); conditions: protein: recombinant; tags: N-terminal GST; dsDNA, one strand shown
# Summary of the method: as §1
# ELK3 = target: T6, ELK3 (Homo sapiens, UniProt P41970 1-407); conditions: protein: recombinant; tags: N-terminal GST; dsDNA, one strand shown
# T6 sequence: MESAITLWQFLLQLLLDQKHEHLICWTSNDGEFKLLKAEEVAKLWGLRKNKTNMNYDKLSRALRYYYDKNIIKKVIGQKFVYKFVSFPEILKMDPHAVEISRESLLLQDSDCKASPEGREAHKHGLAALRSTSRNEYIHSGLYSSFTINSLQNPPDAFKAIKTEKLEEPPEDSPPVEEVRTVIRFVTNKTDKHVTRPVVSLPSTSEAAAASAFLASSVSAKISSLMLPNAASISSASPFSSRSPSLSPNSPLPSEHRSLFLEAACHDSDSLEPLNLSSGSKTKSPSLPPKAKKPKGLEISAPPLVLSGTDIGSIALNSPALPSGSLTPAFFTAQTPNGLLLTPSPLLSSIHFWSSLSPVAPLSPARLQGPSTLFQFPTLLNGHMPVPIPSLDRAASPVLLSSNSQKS
# Summary of the method: as §1
# FEV = target: T7, FEV (Homo sapiens, UniProt Q99581 1-238); conditions: protein: recombinant; tags: N-terminal GST; dsDNA, one strand shown
# T7 sequence: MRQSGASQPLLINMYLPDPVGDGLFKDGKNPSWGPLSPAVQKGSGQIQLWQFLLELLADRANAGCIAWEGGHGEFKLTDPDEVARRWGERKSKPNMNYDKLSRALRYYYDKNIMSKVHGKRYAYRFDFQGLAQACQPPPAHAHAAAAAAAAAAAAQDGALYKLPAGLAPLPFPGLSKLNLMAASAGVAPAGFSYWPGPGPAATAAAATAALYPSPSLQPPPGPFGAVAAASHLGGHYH
# Summary of the method: as §1
# ETV5 = ETV5 (Homo sapiens, UniProt P41161 1-510); conditions: protein: recombinant; tags: N-terminal GST; dsDNA, one strand shown
# Summary of the method: as §1
# HSF1 = HSF1 (Homo sapiens, UniProt Q00613 1-529); conditions: protein: recombinant; tags: N-terminal GST; chain copies: 3; dsDNA, one strand shown
# Summary of the method: as §1
# SPIC = target: T8, SPIC (Homo sapiens, UniProt Q8N5J4 1-248); conditions: protein: recombinant; tags: N-terminal GST; dsDNA, one strand shown
# T8 sequence: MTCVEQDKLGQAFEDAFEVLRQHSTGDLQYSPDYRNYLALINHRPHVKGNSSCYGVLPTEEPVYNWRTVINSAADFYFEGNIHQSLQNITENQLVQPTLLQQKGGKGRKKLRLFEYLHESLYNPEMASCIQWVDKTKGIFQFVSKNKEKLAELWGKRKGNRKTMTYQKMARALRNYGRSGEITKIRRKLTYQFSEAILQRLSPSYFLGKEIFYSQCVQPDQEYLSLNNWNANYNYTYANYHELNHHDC
# Summary of the method: as §1
# ELF4 = ELF4 (Homo sapiens, UniProt Q99607 1-663); conditions: protein: recombinant; tags: N-terminal GST; dsDNA, one strand shown
# Summary of the method: as §1
# ELK4 = target: T9, ELK4 (Homo sapiens, UniProt P28324-2 1-405); conditions: protein: recombinant; tags: N-terminal GST; dsDNA, one strand shown
# T9 sequence: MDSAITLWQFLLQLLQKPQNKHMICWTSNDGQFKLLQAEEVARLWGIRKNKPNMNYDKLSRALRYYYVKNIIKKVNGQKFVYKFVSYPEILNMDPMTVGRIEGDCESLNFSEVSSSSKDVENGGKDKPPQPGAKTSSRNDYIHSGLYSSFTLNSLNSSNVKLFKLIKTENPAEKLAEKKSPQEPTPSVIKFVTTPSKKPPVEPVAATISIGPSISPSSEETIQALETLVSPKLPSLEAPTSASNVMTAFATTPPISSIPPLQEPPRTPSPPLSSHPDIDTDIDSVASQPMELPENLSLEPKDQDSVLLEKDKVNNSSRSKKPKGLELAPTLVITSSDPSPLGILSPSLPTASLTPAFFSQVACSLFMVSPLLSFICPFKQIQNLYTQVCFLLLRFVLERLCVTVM
# Summary of the method: as §1
# ETV2 = target: T10, ETV2 (Homo sapiens, UniProt O00321 1-342); conditions: protein: recombinant; tags: N-terminal GST; dsDNA, one strand shown
# T10 sequence: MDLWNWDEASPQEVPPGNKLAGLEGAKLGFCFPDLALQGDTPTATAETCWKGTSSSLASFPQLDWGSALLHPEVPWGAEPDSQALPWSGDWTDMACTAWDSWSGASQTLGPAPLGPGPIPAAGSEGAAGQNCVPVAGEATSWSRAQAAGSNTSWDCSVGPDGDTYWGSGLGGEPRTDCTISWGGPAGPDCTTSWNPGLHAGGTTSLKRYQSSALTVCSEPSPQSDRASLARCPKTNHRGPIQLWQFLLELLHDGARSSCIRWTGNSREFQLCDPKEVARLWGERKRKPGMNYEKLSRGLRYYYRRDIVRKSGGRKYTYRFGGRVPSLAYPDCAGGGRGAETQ
# Summary of the method: as §1
# ELF3 = target: T11, ELF3 (Homo sapiens, UniProt P78545 1-371); conditions: protein: recombinant; tags: N-terminal GST; dsDNA, one strand shown
# T11 sequence: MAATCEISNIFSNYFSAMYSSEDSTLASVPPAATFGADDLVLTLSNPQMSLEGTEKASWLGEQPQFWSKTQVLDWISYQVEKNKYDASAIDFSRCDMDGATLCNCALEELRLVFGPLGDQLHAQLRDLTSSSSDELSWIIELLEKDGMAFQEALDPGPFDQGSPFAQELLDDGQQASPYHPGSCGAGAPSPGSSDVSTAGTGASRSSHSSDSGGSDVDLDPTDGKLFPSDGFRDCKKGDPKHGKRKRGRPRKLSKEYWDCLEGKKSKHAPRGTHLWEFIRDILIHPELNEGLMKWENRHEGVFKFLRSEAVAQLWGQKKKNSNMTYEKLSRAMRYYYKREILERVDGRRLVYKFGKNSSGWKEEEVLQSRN
# Summary of the method: as §1
# CRX = CRX (Homo sapiens, UniProt O43186 1-299); conditions: protein: recombinant; tags: N-terminal GST; dsDNA, one strand shown
# Summary of the method: as §1
# ETV1 = ETV1 (Homo sapiens, UniProt P50549 1-477); conditions: protein: recombinant; tags: N-terminal GST; dsDNA, one strand shown
# Summary of the method: as §1
# Chain of ELF1 (P32519 whole entry): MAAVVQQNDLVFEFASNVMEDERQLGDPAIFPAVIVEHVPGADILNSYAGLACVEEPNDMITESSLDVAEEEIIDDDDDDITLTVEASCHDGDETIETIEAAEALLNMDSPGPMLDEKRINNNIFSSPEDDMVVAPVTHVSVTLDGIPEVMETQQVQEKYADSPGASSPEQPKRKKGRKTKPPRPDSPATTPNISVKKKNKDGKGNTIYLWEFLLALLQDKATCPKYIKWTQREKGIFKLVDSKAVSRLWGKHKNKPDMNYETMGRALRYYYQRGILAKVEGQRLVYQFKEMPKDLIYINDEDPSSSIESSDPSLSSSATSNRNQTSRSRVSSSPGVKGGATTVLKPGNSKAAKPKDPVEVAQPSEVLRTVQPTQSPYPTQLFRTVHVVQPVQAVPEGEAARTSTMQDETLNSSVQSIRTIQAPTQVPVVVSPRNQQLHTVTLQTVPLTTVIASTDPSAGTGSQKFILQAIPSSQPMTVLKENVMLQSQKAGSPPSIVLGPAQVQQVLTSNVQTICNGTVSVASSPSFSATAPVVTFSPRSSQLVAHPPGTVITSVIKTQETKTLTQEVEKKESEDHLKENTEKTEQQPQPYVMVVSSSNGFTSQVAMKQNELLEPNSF
# Chain of SPIB (Q01892 whole entry): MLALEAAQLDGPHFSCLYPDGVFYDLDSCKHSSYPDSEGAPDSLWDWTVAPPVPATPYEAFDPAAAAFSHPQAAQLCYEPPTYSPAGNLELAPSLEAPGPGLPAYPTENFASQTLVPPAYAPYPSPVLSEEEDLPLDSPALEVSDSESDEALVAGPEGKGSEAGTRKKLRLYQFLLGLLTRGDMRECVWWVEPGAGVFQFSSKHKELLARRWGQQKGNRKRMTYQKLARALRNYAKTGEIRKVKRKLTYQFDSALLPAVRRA
# Chain of ELF4 (Q99607 whole entry): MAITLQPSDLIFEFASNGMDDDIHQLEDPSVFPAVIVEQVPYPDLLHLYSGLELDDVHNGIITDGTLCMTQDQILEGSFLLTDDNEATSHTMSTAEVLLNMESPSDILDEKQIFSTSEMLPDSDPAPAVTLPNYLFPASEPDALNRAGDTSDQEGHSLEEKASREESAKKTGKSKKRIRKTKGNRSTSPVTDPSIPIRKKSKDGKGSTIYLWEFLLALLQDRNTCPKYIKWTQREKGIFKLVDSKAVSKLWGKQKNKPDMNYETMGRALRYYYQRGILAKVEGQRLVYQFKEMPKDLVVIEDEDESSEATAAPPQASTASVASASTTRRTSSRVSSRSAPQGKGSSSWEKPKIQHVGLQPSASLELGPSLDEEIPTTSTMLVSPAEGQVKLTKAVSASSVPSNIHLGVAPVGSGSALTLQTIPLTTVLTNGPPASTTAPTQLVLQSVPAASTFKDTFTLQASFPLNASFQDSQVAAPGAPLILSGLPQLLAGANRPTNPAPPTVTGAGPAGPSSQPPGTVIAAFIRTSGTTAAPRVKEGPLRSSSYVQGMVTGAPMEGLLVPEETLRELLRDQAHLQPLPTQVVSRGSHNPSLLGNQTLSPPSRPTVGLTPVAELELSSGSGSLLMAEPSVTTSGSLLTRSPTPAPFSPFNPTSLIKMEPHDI
# Chain of HSF1 (Q00613 whole entry): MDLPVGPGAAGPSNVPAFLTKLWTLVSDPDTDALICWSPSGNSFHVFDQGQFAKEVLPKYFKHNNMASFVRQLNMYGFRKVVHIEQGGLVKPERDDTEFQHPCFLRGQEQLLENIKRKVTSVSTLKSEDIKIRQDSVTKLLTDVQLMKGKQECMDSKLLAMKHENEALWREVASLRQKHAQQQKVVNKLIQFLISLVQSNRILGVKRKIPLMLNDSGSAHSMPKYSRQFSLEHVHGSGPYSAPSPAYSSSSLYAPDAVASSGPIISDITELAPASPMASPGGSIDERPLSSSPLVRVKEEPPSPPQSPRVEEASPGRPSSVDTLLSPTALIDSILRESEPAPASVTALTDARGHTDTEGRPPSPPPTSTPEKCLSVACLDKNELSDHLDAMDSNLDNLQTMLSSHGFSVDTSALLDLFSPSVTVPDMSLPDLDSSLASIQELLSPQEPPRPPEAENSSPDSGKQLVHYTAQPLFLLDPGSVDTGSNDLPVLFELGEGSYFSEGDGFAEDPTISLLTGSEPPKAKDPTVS
# Chain of ETV5 (P41161 whole entry): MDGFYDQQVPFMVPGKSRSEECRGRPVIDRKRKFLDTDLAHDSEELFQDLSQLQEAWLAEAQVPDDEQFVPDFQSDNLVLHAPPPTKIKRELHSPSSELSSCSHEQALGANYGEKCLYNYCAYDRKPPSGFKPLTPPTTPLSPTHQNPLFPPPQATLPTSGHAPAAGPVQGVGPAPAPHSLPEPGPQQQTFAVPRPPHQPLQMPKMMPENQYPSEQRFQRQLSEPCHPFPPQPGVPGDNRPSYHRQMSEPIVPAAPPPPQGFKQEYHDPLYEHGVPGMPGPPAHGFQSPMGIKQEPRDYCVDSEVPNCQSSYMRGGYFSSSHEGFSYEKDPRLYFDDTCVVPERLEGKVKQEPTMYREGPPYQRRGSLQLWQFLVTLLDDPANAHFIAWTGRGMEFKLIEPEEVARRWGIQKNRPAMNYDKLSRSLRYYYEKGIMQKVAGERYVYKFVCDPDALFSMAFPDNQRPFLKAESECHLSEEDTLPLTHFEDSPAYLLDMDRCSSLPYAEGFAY
# Chain of ETV1 (P50549 whole entry): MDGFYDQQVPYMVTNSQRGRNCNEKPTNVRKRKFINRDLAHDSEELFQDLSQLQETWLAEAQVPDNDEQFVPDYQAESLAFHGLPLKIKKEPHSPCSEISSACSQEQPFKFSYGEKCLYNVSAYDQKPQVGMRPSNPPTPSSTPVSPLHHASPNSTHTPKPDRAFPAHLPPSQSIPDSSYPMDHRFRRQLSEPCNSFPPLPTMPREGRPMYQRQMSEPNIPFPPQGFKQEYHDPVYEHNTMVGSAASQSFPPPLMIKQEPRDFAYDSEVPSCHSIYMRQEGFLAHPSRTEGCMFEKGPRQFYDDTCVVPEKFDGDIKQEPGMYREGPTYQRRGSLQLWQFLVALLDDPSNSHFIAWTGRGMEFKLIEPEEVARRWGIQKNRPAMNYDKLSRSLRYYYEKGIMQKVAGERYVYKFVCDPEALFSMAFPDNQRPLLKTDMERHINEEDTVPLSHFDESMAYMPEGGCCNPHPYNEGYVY
# Chain of CRX (O43186 whole entry): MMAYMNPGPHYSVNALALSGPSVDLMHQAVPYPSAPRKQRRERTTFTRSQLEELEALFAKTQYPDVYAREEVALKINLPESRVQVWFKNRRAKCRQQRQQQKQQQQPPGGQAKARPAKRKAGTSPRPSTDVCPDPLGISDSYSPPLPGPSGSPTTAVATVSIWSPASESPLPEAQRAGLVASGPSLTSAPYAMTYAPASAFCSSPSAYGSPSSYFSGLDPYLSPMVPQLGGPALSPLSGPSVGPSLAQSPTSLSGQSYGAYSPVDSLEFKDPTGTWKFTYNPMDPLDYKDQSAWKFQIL
sequence,measurement,setting,value
TTCGTC,binding signal,FLI1,"1.36 fold enrichment (6-mer frequency, TF over GST control)"
same,binding signal,ELK1,"1.33 fold enrichment (6-mer frequency, TF over GST control)"
same,binding signal,GABPA,"1.33 fold enrichment (6-mer frequency, TF over GST control)"
same,binding signal,ERG,"1.23 fold enrichment (6-mer frequency, TF over GST control)"
same,binding signal,ELF1,"1.32 fold enrichment (6-mer frequency, TF over GST control)"
same,binding signal,EHF,"1.27 fold enrichment (6-mer frequency, TF over GST control)"
same,binding signal,SPI1,"1.29 fold enrichment (6-mer frequency, TF over GST control)"
same,binding signal,SPIB,"1.27 fold enrichment (6-mer frequency, TF over GST control)"
same,binding signal,ELK3,"1.22 fold enrichment (6-mer frequency, TF over GST control)"
same,binding signal,FEV,"1.21 fold enrichment (6-mer frequency, TF over GST control)"
same,binding signal,ETV5,"1.33 fold enrichment (6-mer frequency, TF over GST control)"
same,binding signal,HSF1,"1.25 fold enrichment (6-mer frequency, TF over GST control)"
same,binding signal,SPIC,"1.23 fold enrichment (6-mer frequency, TF over GST control)"
same,binding signal,ELF4,"1.29 fold enrichment (6-mer frequency, TF over GST control)"
same,binding signal,ELK4,"1.41 fold enrichment (6-mer frequency, TF over GST control)"
same,binding signal,ETV2,"1.33 fold enrichment (6-mer frequency, TF over GST control)"
same,binding signal,ELF3,"1.39 fold enrichment (6-mer frequency, TF over GST control)"
same,binding signal,CRX,"1.09 fold enrichment (6-mer frequency, TF over GST control)"
same,binding signal,ETV1,"1.26 fold enrichment (6-mer frequency, TF over GST control)"
